From PubChem BioAssay (NCATS)
Results filed as inconclusive are left out. Active and inactive are the calls of the source. The call rests on the fitted dose curve; in most records, active means well fitted activation curve with a large enough effect; inconclusive means small, poorly fitted or top-dose-only effect; inactive means flat fitted curve, though single readings scatter.

molecular target: Cellular tumor antigen p53 (Homo sapiens) (UniProt P04637); test: Primary qHTS for small molecule compounds that upregulate eGFP-tagged delta133p53alpha (in C-terminal) cells. (AID 2060324); settings: NCI-H358 delta133p53alpha-eGFP (C-terminal tag), GFP fluorescence imaging, 24 h; series mostly up to 57.5 µM; GFP increase (activation): at the top concentration;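 further: 0% = DMSO wells and 100% = 57.5 µM 5-azacytidine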
Description: Assay Development and Screening Technology
National Center for Advancing Translational Sciences (NCATS),
National Institute of Health (NIH), Rockville, Maryland
Cellular senescence (CS) is one of the hallmarks of aging and age-related diseases. Senescent cells are characterized by an irreversible growth arrest, an increase in senescence-associated beta-galactosidase (SA-beta-gal) activity and p16INK4a expression, an activation of the DNA damage response pathways, and the emergence of a senescence-associated secretory phenotype (SASP).
Delta133p53alpha, a human/primate-specific p53 protein isoform, delays or inhibits the induction of CS and SASP in various types of human cells, including progeria-derived fibroblasts, primary normal astrocytes, and CD8+ T lymphocytes. Induction of delta133p53alpha with small molecule compounds may provide therapeutic opportunities for inhibition of senescence/SASP-associated pathologies in progeria syndromes, astrocyte-mediated neuroprotection in neurodegenerative diseases, and possibly prevention and treatment of a wider range of senescence- and aging-associated diseases.
Here we report the development and validation of a cell-based quantitative high throughput screening (qHTS) assay in 1,536-well format. This qHTS assay uses the NCI-H358 cell line with doxycycline-inducible expression of enhanced green fluorescent protein (eGFP)-tagged delta133p53alpha, which allows efficient and highly quantitative measurement of the protein levels.
PROTOCOL TABLE (as described by Inglese J, Shamu CE and Guy RK. 2007)
SEQUENCE No. (e.g., 1, 2, 3, etc.); […] (e.g., Cells, Incubation, Reagent, etc.); VALUE; DESCRIPTION.
1; Cells; 4uL; 800 doxycycline treated cells / well in doxycycline-free media, 1536-well black, clear-bottom low base Aurora microplates.
2; Compounds; 23 nL; Kalypsis pin tool (Wako) equipped with 1536-well pin heads, 5-azacytidine positive control.
3; Incubation; 24 hr; 37C, 5% CO2; 95% relative humidity.
4; Aspiration; 1x; BioTek EL406 washer dispenser (Agilent).
5; Fixing; 3.5% paraformaldehyde, BioTek EL406 washer dispenser (Agilent).
6; Washing; 1x PBS; BioTek EL406 washer dispenser (Agilent).
7; Nuclei staining; 1:1000 dilution of Hoechst 33342 (Thermofisher), BioTek EL406 washer dispenser (Agilent).
8; Incubation; 20 min; in the dark at room temperature.
9; Washing; 2x, 1x PBS (ThermoFisher), BioTek EL406 washer dispenser (Agilent).
10; Reagent; 10 uL; 1x PBS per well, sealed with clear adhesive tape.
11; Detection; Fluorescence, Acumen eX3 laser scanning cytometer (STP Labtech), GFP filters […].
NOTES (numbers refer to sequence numbers above).
1. NCI-H358 cells expressing eGFP-tagged delta133p53alpha were grown in T75 culture flasks and treated with doxycycline for 24h, at 10 ng/ml for eGFP-D133p53a cells (N-terminal cell) and 100 ng/ml for D133p53a-eGFP cells (C-terminal cells). Cells were trypsinized, counted using a Counted 3 Automated Cell Counter (Thermo Fisher), and diluted to a concentration of 200,000 cells/ml. A Multidrop Combi Reagent Dispenser (ThermoFisher) was used to dispense 800 cells/well in […] of doxycycline-free media, into 1536-well black/clear bottom low base plates (AuroraMicroplates).
2. After plating cells, 23 nl of compound library, DMSO vehicle control or positive control (5-azacytidine) were transferred by Pin Tool (Wako). The plate map layout was the same for each plate: (column 1) non-doxycycline treated cells + DMSO vehicle control; (column 2) doxycycline treated cells + DMSO vehicle control baseline; (column 3) doxycycline treated cells + positive control 57.5 uM final concentration 5-azacytidine; (column 4) doxycycline treated cells + serial dilution of 5-azacytidine, 16-point 1:2 titration spanning 1.8 nM to […] final concentration; (columns 5-48) doxycycline treated cells + titration of library compounds.
3. Cells were incubated at 37 °C, 5 % CO2, 95% RH with breathable metal lid for 24h.
4-10. […] […]

Cellular tumor antigen p53 (Homo sapiens), sequence (P04637 whole entry, looked up): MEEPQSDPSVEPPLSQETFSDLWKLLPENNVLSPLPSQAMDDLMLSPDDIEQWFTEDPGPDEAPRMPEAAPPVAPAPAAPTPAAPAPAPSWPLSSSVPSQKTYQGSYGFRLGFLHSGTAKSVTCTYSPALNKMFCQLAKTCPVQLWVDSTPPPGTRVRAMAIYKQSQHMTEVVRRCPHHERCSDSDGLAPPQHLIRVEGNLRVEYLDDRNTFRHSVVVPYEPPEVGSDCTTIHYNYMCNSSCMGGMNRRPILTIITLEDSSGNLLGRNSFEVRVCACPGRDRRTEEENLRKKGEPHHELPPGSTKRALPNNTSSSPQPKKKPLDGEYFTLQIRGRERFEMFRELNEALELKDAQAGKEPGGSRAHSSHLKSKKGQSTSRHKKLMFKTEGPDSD

SMILES	GFP increase (activation)
CN(N=O)c1ccc(O)c(O)c1	10.1% (inactive)
c1ccc(C2CC2)c(OCC2=NCCN2)c1	-3.33% (inactive)
COc1ccc(OC)c(C(O)C(C)N)c1 (stereo not given)	-1.21% (inactive)
COc1ccc2[nH]cc(CCN)c2c1	4.79% (inactive)
CCCN(CCC)[C@@H]1CCc2ccc(O)cc2C1	-7.73% (inactive)
COc1ccc(C(CN(C)C)C2(O)CCCCC2)cc1 (stereo not given)	-15.3% (inactive)
[Cl-].[Cl][Pt].[NH2-].[NH2-].c1ccncc1	3.65% (inactive)
COc1ccc2c(c1)C13CCCCC1C(C2)N(C)CC3 (stereo not given)	-0.931% (inactive)
CN1C2CCC1CC(OC(c1ccccc1)c1ccccc1N)C2 (stereo not given)	4.25% (inactive)
Oc1ccc2c3c1O[C@H]1c4[nH]c5c(c4C[C@@]4(O)[C@@H](C2)N(CC2CC2)CC[C@]314)C[C@@]1(O)[C@H]2Cc3ccc(O)c4c3[C@@]1(CCN2CC1CC1)[C@H]5O4	-0.798% (inactive)
Nc1cc2c(ncn2CCOCP(=O)(O)O)c(=O)[nH]1	0.644% (inactive)
NC1CCc2cc(O)c(O)cc2C1 (stereo not given)	15.4% (inactive)
O=C(O)Cc1cnc[nH]1	0.616% (inactive)
c1ccc2c(N3CCNCC3)cccc2c1	10.3% (inactive)
CC(Cc1ccc(OCC(=O)O)cc1)NCC(O)c1cccc(Cl)c1 (stereo not given)	-4.26% (inactive)
CNCCc1c[nH]c2ccc(O)cc12	-4.67% (inactive)
Oc1ccc2c3c1O[C@H]1c4oc5ccccc5c4C[C@@]4(O)C(C2)N(CC2CC2)CCC314 (stereo not given in full)	15% (inactive)
COc1ccc(CNC(=O)/C=C/c2ccc3[nH]cc(CCN(C)C)c3c2)cc1	8.98% (inactive)
CC(CCc1ccccc1)NC(C)C(O)c1ccc(O)cc1 (stereo not given)	-12.2% (inactive)
CCCC[N+]1(C)C2CC(OC(=O)[C@H](CO)c3ccccc3)CC1C1OC12 (stereo not given in full)	-0.387% (inactive)

SMILES	GFP increase (activation)
CCCCCN(C)CCC(O)(P(=O)(O)O)P(=O)(O)O	3.12% (inactive)
C[C@H](N)CN1CCc2ccc(Br)cc21	6.21% (inactive)
CCCN(CCC)C1Cc2cc(OC)c(OC)cc2C1	6.89% (inactive)
c1ccc2sc(C3(N4CCCCC4)CCCCC3)cc2c1	3.12% (inactive)
Cn1cnc(CCN)c1	-2.69% (inactive)
NCc1cc(=O)[nH]o1	-3.46% (inactive)
Cc1cc([C@@H]2CCCN2C)on1	-8.8% (inactive)
C[N+]1(C)CCN(c2ccccc2)CC1	-10% (inactive)
NC(=O)CN1CCCC1=O	-3.75% (inactive)
O=C1NCN(c2ccccc2)C12CCN(CC1COc3ccccc3O1)CC2 (stereo not given)	1.8% (inactive)
NC(=O)CN1CC(O)CC1=O (stereo not given)	8.98% (inactive)
CN1C2CCC1CC(OC(=O)c1cc(Cl)cc(Cl)c1)C2 (stereo not given)	3.57% (inactive)
O=c1[nH]oc2c1CCNC2	-4.89% (inactive)
CNCCc1ccc(O)c(O)c1	-5.94% (inactive)
O=C(O)CC[N+](=O)[O-]	-1.52% (inactive)
CCCCc1ccc(C(=O)O)nc1	-6.11% (inactive)
O=C1CCCN1CC#CCN1CCCC1	-7.87% (inactive)
CCNC(=O)[C@H]1O[C@@H](n2cnc3c(N)ncnc32)[C@H](O)[C@@H]1O	-0.119% (inactive)
NC(CP(=O)(O)O)C(=O)O (stereo not given)	2.96% (inactive)
CC(C)(C)NCC(O)c1ccccc1Cl (stereo not given)	-4.6% (inactive)
